Drawing on PubChem BioAssay (NCI), this text covers growth for seven molecules.

Test systems include SR leukemia; RPMI-8226 leukemia; OVCAR-8 ovarian; OVCAR-5 ovarian; OVCAR-4 ovarian; SK-OV-3 ovarian; IGROV1 ovarian; OVCAR-3 ovarian; HS 578T breast; NCI/ADR-RES ovarian; T-47D breast; BT-549 breast; MDA-MB-435 melanoma; SW-620 colon; MCF7 breast; HCT-116 colon; HCC-2998 colon; KM12 colon.
What all share (test): NCI-60 one-dose screen, 48 h (100 = growth as untreated, 0 = no growth, -100 = all killed)
Common to all, as to settings: 10 µM unless noted

Molecules are shown by their SMILES. The panel holds about 83,000 compounds, 20% with a hit somewhere; the sample as a whole holds those more often.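 The test compound was applied at a single concentration to cells in 96-well plates for 48 hours, and percent growth was recorded.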 Unmarked numbers belong to inactive results. Active and inactive are the calls of the source. The calls were made as follows: active = growth percent below 10; inactive = the rest.

For `Cc1[nH]c(C(=O)Nc2ccc(C(N)=O)cc2N2CCOC(C)C2)c(Cl)c1Cl` (stereo unspecified), the growth in the assay on SR leukemia was 101%; with RPMI-8226 leukemia, 107%; in the assay with OVCAR-8 ovarian, 96.8%; in the assay on OVCAR-5 ovarian it was 98.1%; with OVCAR-4 ovarian, 97.9%; in the assay with SK-OV-3 ovarian, 102%. The growth in the assay with IGROV1 ovarian is 92.2%; with OVCAR-3 ovarian, 109%; in the assay on HS 578T breast, 94.7%; in the assay on NCI/ADR-RES ovarian it was 93.7%; with T-47D breast it was 83%; with BT-549 breast, 98.3%. Moreover, the growth was 96.1% in the assay on MDA-MB-435 melanoma; 109% with SW-620 colon; 93% in the assay with MCF7 breast; 92% in the assay with HCT-116 colon; 105% in the assay with HCC-2998 colon; 104% with KM12 colon.

As for `CC(C)(C)Nc1nc2c(OCCc3ccccc3)cccn2c1-c1ccc([N+](=O)[O-])cc1`, the growth was 52% with SR leukemia; 43.1% in the assay on RPMI-8226 leukemia; 64% with OVCAR-8 ovarian; 67.3% in the assay with OVCAR-5 ovarian; 42.3% in the assay with OVCAR-4 ovarian; 76.5% with SK-OV-3 ovarian. Besides, the growth with IGROV1 ovarian was 56.9%; in the assay on OVCAR-3 ovarian it was 50.6%; in the assay with HS 578T breast it was 78.3%; in the assay with NCI/ADR-RES ovarian it was 51.6%; with T-47D breast, 15.2%; with BT-549 breast, 95.8%. For the same molecule, the growth in the assay with MDA-MB-435 melanoma is 85.3%; in the assay on SW-620 colon, 77.6%; in the assay with MCF7 breast, 7.18% (active); in the assay on HCT-116 colon, 49.7%; in the assay with HCC-2998 colon, 49.9%; with KM12 colon, 36.8%.

For `CNCCN(C)c1ccc(Nc2cc(NC3CC3)n3ncc(C#N)c3n2)cc1NC(C)=O`, the growth in the assay with SR leukemia is 6.13% (active); in the assay on RPMI-8226 leukemia, 12.2%; in the assay with OVCAR-8 ovarian, 21.7%; in the assay on OVCAR-5 ovarian, 7.68% (active); with OVCAR-4 ovarian it was 2.94% (active); in the assay with SK-OV-3 ovarian it was -13.6% (active). The growth in the assay on IGROV1 ovarian is -18.3% (active); with OVCAR-3 ovarian it was -16.9% (active); in the assay with HS 578T breast, -19% (active); in the assay with NCI/ADR-RES ovarian, 45.5%; with T-47D breast, -16.2% (active); in the assay on BT-549 breast it was -54.7% (active). Further, the growth was 6.93% (active) in the assay on MDA-MB-435 melanoma; -2.54% (active) in the assay on SW-620 colon; -0.902% (active) in the assay on MCF7 breast; -5.45% (active) in the assay on HCT-116 colon; 10.2% with HCC-2998 colon; 8.46% (active) in the assay on KM12 colon.

On to `COc1ccc2c(c1)c(-c1nc(N)nnc1-c1c[nH]c3ccccc13)cn2C`, for which the growth is 14.8% with SR leukemia; 41.8% in the assay on RPMI-8226 leukemia; 51.3% with OVCAR-8 ovarian; 72.2% with OVCAR-5 ovarian; 66.4% with OVCAR-4 ovarian; 63% in the assay with SK-OV-3 ovarian. The growth was 30.5% with IGROV1 ovarian; 19.7% in the assay with OVCAR-3 ovarian; 35.3% with HS 578T breast; 49.8% with NCI/ADR-RES ovarian; 41.2% in the assay with T-47D breast; 49.2% in the assay with BT-549 breast. Further, the growth is -47.8% (active) with MDA-MB-435 melanoma; 17.2% in the assay on SW-620 colon; 15% in the assay on MCF7 breast; 23.1% with HCT-116 colon; 82.9% in the assay with HCC-2998 colon; 24.4% in the assay on KM12 colon.

Turning to `Cc1csc(/N=C(N)/N=C(\N)c2cccnc2)n1`, the growth in the assay with SR leukemia was 45.7%; in the assay with RPMI-8226 leukemia it was 86.1%; with OVCAR-8 ovarian, 89.7%; in the assay with OVCAR-5 ovarian, 92.5%; with OVCAR-4 ovarian, 98.9%; in the assay with SK-OV-3 ovarian, 77.8%. Moreover, the growth was 67.9% in the assay on IGROV1 ovarian; 66.7% in the assay with OVCAR-3 ovarian; 78.8% in the assay with HS 578T breast; 48.4% with NCI/ADR-RES ovarian; 85.5% in the assay with T-47D breast; 77.6% in the assay with BT-549 breast. Besides, the growth was 6% (active) with MDA-MB-435 melanoma; 53.2% with SW-620 colon; 82.1% in the assay on MCF7 breast; 55.1% with HCT-116 colon; 90.2% in the assay on HCC-2998 colon; 48.8% in the assay with KM12 colon.

For `Cc1ccc(S(=O)(=O)NCCCNc2nc(Nc3ccc(N4CCN(C)CC4)cc3)nc3ccsc23)cc1`, the growth was 4.16% (active) in the assay with SR leukemia; 6.57% (active) in the assay with RPMI-8226 leukemia; 40% with OVCAR-8 ovarian; 73.9% with OVCAR-5 ovarian; 23.7% in the assay on OVCAR-4 ovarian; 117% with SK-OV-3 ovarian. Moreover, the growth in the assay on IGROV1 ovarian was 57.1%; in the assay on OVCAR-3 ovarian, 14.6%; in the assay on HS 578T breast, 44%; with NCI/ADR-RES ovarian it was 70.4%; in the assay with T-47D breast, 17.2%; in the assay with BT-549 breast, -1% (active). For the same molecule, the growth was 0.595% (active) in the assay with MDA-MB-435 melanoma; 20.5% in the assay on SW-620 colon; 19% with MCF7 breast; 5.69% (active) in the assay on HCT-116 colon; 27.3% in the assay on HCC-2998 colon; 35.8% in the assay on KM12 colon.

Turning to `Cn1cc(C2=C(c3coc4cc(Br)ccc34)C(=O)NC2=O)c2ccccc21`, the growth in the assay on SR leukemia is 29.5%; with RPMI-8226 leukemia it was 98.9%; in the assay on OVCAR-8 ovarian, 87.2%; with OVCAR-5 ovarian, 113%; with OVCAR-4 ovarian it was 100%; in the assay with SK-OV-3 ovarian, 53.5%. Besides, the growth was 64.7% in the assay with IGROV1 ovarian; 72.7% with OVCAR-3 ovarian; 52.8% with HS 578T breast; 59.2% in the assay on NCI/ADR-RES ovarian; 70% in the assay on T-47D breast; 82.6% in the assay with BT-549 breast. Further, the growth with MDA-MB-435 melanoma was 8.23% (active); in the assay with SW-620 colon, 42.1%; with MCF7 breast, 51.2%; in the assay with HCT-116 colon, 57.4%; in the assay with HCC-2998 colon it was 104%; with KM12 colon, 80.5%.
